KCNQ2 block: inhibitors of rat KCNQ2 potassium channel; hit rate 1.1% among 310,000; B-score at 10 µM; CHO-K1 KCNQ2, FluxOR thallium flux, 20 min; hits give low values; O88943; AID 2156;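 active means fluorescence ratio B-score at most minus 3 library SDs, with starting brightness B-score within 2 library SDs, cut at about -5.5 in these data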
Target sequence (O88943 whole entry, looked up): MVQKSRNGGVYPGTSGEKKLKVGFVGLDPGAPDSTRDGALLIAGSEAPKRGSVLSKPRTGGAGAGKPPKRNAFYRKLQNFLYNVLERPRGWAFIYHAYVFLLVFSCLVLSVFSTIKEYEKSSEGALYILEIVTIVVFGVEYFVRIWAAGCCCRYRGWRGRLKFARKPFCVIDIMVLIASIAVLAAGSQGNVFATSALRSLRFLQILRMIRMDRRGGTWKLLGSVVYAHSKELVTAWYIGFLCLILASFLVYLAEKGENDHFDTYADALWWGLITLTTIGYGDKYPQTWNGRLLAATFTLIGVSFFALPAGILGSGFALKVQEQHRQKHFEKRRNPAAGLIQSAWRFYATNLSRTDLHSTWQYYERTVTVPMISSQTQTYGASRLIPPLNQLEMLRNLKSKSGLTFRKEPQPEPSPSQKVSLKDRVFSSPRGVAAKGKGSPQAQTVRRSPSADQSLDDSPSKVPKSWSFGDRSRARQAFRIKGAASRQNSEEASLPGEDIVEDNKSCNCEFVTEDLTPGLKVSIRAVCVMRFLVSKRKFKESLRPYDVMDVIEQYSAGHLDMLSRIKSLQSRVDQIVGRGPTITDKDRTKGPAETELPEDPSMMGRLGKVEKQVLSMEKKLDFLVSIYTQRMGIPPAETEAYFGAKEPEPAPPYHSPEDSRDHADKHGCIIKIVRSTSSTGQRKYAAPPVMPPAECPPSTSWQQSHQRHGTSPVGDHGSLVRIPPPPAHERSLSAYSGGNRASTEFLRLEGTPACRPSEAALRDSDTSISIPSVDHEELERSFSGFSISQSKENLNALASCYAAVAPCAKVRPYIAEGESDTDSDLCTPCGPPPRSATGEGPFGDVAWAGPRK
KCNQ2 enhance: enhances the rat KCNQ2 potassium channel; hit rate 0.54% among 310,000; B-score at 10 µM; O88943; CHO-K1 KCNQ2, FluxOR thallium flux fluorescence; hits give high values; AID 2239;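 active means fluorescence ratio B-score at least 3 SD of library B-scores, with initial fluorescence B-score within 3 of them, cut at about 5.3 in these data; same plate scores as AID 2156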;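 further: B-score of peak minus minimum over baseline fluorescence ratio after K+ and Tl+ stimulus; positive B-score means potentiation of KCNQ2 with more thallium influx and brighter signal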
KCNQ2 inh conf: rat KCNQ2 channel inhibition, confirmatory screen | shares compounds with KCNQ2 block | KCNQ2-expressing cells, thallium flux; hits give low values | activity change, negative = inhibition, % at 10 µM | hit rate 57% among 1,000 | AID 493025;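 further: 0% = vehicle wells and values are ratio percent relative to vehicle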
KCNQ1 spec: human KCNQ1 activity in KCNQ2 inhibitor specificity screen; KCNQ1-expressing cells, FluxOR thallium flux fluorescence; hits give low values; hit rate 15% among 1,000; AID 493026; shares compounds with KCNQ2 block; activity change, negative = inhibition, % at 10 µM;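 active means activity change at least 3 SD of negative controls below their mean in both duplicate wells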;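 further: CHO cells stably transfected with KCNQ1 and depolarized by potassium stimulus; peak minus minimum fluorescence over baseline after thallium addition; 0% = vehicle negative control and -100% = blank without thallium stimulus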
CHO parental ctr: counter-screen for KCNQ2 inhibitors: effect in parental CHO cells; shares compounds with KCNQ2 block; thallium flux counter-screen; hits give low values; activity change, % at 10 µM; hit rate 14% among 1,000; AID 493029;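 further: 0% = vehicle negative controls with stimulus buffer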
KCNQ2 patch conf: rat KCNQ2 inhibition confirmed by electrophysiology. AID 588531. KCNQ2-expressing cells, automated patch clamp current. calls only at 10 µM. shares compounds with KCNQ2 block. hit rate 49% among 550
* marks the source's active call; other numbers are inactive results; i = inactive; / = no result given; + = active, no number. An excerpt weighted towards active compounds, which were near 1.6% of everything screened. Unless noted, how the calls were made is not given here.

SMILES	KCNQ2 block	KCNQ2 enhance	KCNQ2 inh conf	KCNQ1 spec	CHO parental ctr	others
COc1cccc(-n2nc(C(C)=O)c(C#N)c2-c2ccco2)c1	i	0.05	/	/	/
Cc1ccc(NC(=O)CN2C(=O)NC3(CCCc4ccccc43)C2=O)cc1S(=O)(=O)N1CCOCC1 (configuration not stated)	i	/	/	/	/
Cc1nc(Sc2ccccc2)c(C#N)cc1-c1ccccc1	-9.3*	-9.3	i	i	i
COc1ccc(NC(=O)C(=O)NNC(=O)c2cccs2)cc1	i	3.3	/	/	/
O=C(CN1C(=O)NC2(CCCCCCC2)C1=O)NC1CCCc2ccccc21 (configuration not stated)	-7.5*	-7.5	-19%*	i	i	KCNQ2 patch conf=+
Cn1c(Cc2nc(-c3cnccn3)no2)nnc1SCC(=O)Nc1ccccc1	i	/	/	/	/
CC1=Nc2ccccc2/C1=C/c1sc(=N)n(-c2nccs2)c1O	-9.9*	-9.9	-52%*	-62%*	-57%*	KCNQ2 patch conf=i
COC(=O)c1sccc1NC(=O)c1c(C)c(-c2cccc(Cl)c2)nc2ccccc12	-5.7*	-5.7	/	/	/
COc1ccc(C)cc1NC(=S)NC(C)c1ccc(OC)c(OC)c1 (configuration not stated)	i	/	/	/	/
COc1cc(-c2cc(C(=O)Nc3c(Cl)cc(Cl)cc3Cl)c3ccccc3n2)cc(OC)c1OC	-7.2*	-7.2	-25%*	i	i	KCNQ2 patch conf=+
Cc1ccc(N=C2CCCN2Cc2ccccc2)c(C#N)c1	-9*	-9	-47%*	-43%*	-34%*	KCNQ2 patch conf=+
COc1ccc(C(C)NC(=S)NC2CCCC2)cc1OC (configuration not stated)	i	0.16	/	/	/
Cc1cc(CN2CCN(CCC#N)CC2)c(O)c(C2(C)CCCCC2)c1	-7.4*	-7.4	i	i	i
O=C(CCSc1ccc(Cl)c(Cl)c1)NC12CC3CC(CC(C3)C1)C2	-11*	-11	i	i	i
C/C(=N\Nc1ccc(Cl)c(C(=O)O)c1)c1ccc[nH]1	i	/	/	/	/
CCCc1c(C(=O)NNc2cccc(Cl)c2)cnn1-c1ccccc1	i	/	/	/	/
NS(=O)(=O)c1cccc(NC(=O)COC(=O)C2CCCCC2)c1	i	0.01	/	/	/
COc1ccc(C(=O)Nc2cccc3ccccc23)cc1	i	/	/	/	/
CC1CCC(NC(=O)CCNC(=O)c2ccccc2)CC1 (configuration not stated)	i	/	/	/	/
N#Cc1c(N2CCN(C(=O)c3ccccc3)CC2)nc(-c2ccccc2)c2c1CCCC2	i	/	/	/	/
COc1ccccc1S(=O)(=O)Cc1ccc(C(=O)N2CCN(c3cccc(Cl)c3)CC2)o1	-10*	-10	-37%*	i	i	KCNQ2 patch conf=i
COc1cc(C(=O)COC(=O)C2CCN(c3ccc(C(F)(F)F)cn3)CC2)ccc1OC(F)F	-9.9*	-9.9	i	i	i
O=C(NCC1CC1)c1cc(-c2ccccc2)nn1CC1CC(c2cccnc2)=NO1 (configuration not stated)	i	0.86	/	/	/
COc1ccc(CN(C)C(=O)C(Cc2ccccc2)NC(=O)c2ccccc2)c(OC)c1 (configuration not stated)	-6.7*	-6.7	-33%*	i	i	KCNQ2 patch conf=+
CCCCCC[N+](C)(C)CCSSCC[N+](C)(C)CCCCCC	i	0.45	/	/	/
SMILES	KCNQ2 block	KCNQ2 enhance	KCNQ2 inh conf	KCNQ1 spec	CHO parental ctr	others
CC(/C=C/C(=O)c1ccc(C)cc1)=C\c1ccccc1	i	/	/	/	/
CC(=O)Nc1cc(N=Cc2ccc(O)cc2O)c(Cl)cc1Cl	i	/	/	/	/
O=C(CN1CCN(S(=O)(=O)c2ccc(F)cc2)CC1)NC1CCCC1	i	2	/	/	/
COc1ccc2cc(C(c3nnnn3CCc3ccccc3)N3CCCC(C)C3)c(=O)[nH]c2c1 (configuration not stated)	-8.6*	-8.6	-35%*	i	i	KCNQ2 patch conf=+
COCCCNC(=O)c1ccccc1N(Cc1ccccc1)S(=O)(=O)c1ccccc1	i	1.7	/	/	/
CCC(=O)Nc1nc2ccccc2n1CCN1CCOCC1	i	/	/	/	/
